Screens as filed in PubChem.
Tau fluor cs: Counterscreen qHTS for Inhibitors of Tau Fibril Formation, Fluorescence Polarization; tau K18 P301L Alexa594 fluorescence, heparin fibrillization; Potency, µM (series often up to 57.7 µM), without a hit: at the top dose activity change, negative = decrease; actives 0.93% (n = 280,000); also: nearly all actives have a fitted effect of over 55% in size
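Human tau K18 P301L (15 uM unlabeled, 0.24 uM Alexa 594-labeled) in 100 mM sodium acetate pH 7 with 20 uM heparin, 6 hr at 37 C. ThT 30 uM added, 1 hr ambient; Alexa 594 FP and total fluorescence read at 555/632 nm.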
Tau ThT inhib: qHTS for Inhibitors of Tau Fibril Formation, Thioflavin T Binding. recombinant tau K18 P301L, heparin-induced fibrillization, ThT fluorescence. Potency, µM (doses to about 57.4 µM), without a hit: at the top dose activity, negative = inhibition, actives largely listed as inhibitors. actives 2.1% (n = 270,000). Microtubule-associated protein tau (Homo sapiens), P10636; also: nearly all actives have a fitted effect of over 55% in size
Target sequence (P10636 561-689 P618L limits assumed): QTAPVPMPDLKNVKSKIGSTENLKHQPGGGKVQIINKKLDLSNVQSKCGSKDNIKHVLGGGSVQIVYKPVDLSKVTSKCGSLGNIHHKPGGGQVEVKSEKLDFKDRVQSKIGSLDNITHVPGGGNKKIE
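ThT emission at 510 nm, taken 1 hr after adding 30 uM dye, quantifies aggregates formed when 20 uM heparin acts on human tau K18 P301L for 6 hr at 37 C.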
TRb SRC2 PPI: qHTS for Inhibitors of the Interaction of Thyroid Hormone Receptor and Steroid Receptor Coregulator 2 | Potency, µM (titrated, usually from 106 µM), for the others: top-dose activity change, negative = inhibition, actives largely listed as inhibitors | Thyroid hormone receptor beta (Homo sapiens), P10828 | actives 0.065% (n = 280,000) | TRbeta-SRC2 peptide binding, fluorescence polarization; receptor liganded with 1 µM T3;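 also: plate controls were bound peptide for no effect and peptide without receptor for full effect; nearly all actives have a fitted effect of over 50% in size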
Target sequence (P10828 whole entry, looked up): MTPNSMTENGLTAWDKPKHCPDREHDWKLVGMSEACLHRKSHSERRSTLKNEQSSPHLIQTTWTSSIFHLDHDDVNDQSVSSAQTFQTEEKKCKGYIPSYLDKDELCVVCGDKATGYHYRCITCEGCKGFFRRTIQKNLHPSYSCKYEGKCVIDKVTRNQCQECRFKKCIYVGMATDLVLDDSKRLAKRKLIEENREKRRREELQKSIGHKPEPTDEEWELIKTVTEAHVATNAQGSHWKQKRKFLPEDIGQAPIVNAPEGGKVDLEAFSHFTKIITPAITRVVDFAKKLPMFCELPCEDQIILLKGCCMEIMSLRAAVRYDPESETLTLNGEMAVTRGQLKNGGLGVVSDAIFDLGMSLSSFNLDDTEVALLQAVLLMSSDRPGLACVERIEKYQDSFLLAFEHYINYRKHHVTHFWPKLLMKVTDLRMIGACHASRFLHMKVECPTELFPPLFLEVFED
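Polarization signal, normalized between peptide-alone and full complex controls, measured compound effects on T3-liganded human TRb LBD (0.6 uM) binding 20 nM Texas Red SRC2 peptide after 5 hr.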
Tau fibril FP: qHTS for Inhibitors of Tau Fibril Formation, Fluorescence Polarization; K18 P301L tau heparin fibrillization, Alexa594 FP, 6 h; Potency, µM (top dose mostly 57.7 µM), inactives show at the top dose activity, negative = inhibition, actives largely listed as inhibitors; actives 0.39% (n = 280,000); also: nearly all actives have a fitted effect of over 55% in size
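Recombinant K18 P301L […], labeled with Alexa 594 at 0.24 uM over 15 uM unlabeled; heparin inducer 20 uM final; 37 C, 6 hr; FP endpoint.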
GoLoco inh red: qHTS Assay for Inhibitors of RGS12 GoLoco Motif Activity (Red Fluorophore); Guanine nucleotide-binding protein G(i) subunit alpha-1 (Homo sapiens), P63096; Gai1:RGS12 GoLoco peptide FP, rhodamine, 10 min; Potency, µM (titrated, usually from 61.6 µM), for the others: at the highest dose activity, negative = inhibition, actives largely listed as inhibitors; actives 0.44% (n = 230,000); AID 880, 2007; active = well fitted inhibition curve with a large enough effect, not every such curve was filed as active; inactive = no such curve, though single readings can be large or run the other way; also: nearly all actives have a fitted effect of over 30% in size
TexasRed fluor: Total Fluorescence Counterscreen for Inhibitors of the Interaction of Thyroid Hormone Receptor and Steroid Receptor Coregulator 2. actives 0.29% (n = 280,000). Potency, µM (highest dose often 106 µM), without a hit: top-dose fluorescence change, negative = quenching. TRb/SRC2 Texas Red total fluorescence interference; active = well fitted curve in either direction with a large enough effect; inconclusive = small, poorly fitted or top-dose-only effect
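Human TRβ ligand-binding domain (0.6 uM) and Texas Red SRC2 peptide (20 nM) in Tris buffer with 1 uM T3 and 5% DMSO were incubated with pinned compound for 5 hr at ambient temperature. Total fluorescence was computed as S + 2P (555/632 nm).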
Starred values were filed as active, the others as inactive; u = inconclusive; x = no result given; [ ] = dose if it differs, or a comment. A selection: hits, their analogues and other compounds. The true share with any hit is near 3.2%. Unless noted, calls follow the shape of the dose curve; as a rule, active = well fitted curve in the direction sought with a large enough effect; inconclusive = small, poorly fitted or top-dose-only effect, or another doubt; inactive = no such curve, though single readings can be large; an effect the other way counts as inactive or inconclusive. Unless noted, % is scaled to controls: 0 for no effect and ±100 for the full control effect; potency is read from the fitted curve at half-maximal effect.

SMILES	Tau fluor cs	Tau ThT inhib	TRb SRC2 PPI	Tau fibril FP	GoLoco inh red	TexasRed fluor
CC1CCN(C(c2ccc(N(C)C)cc2)c2nnnn2C(C)(C)C)CC1 (stereo unspecified)	u	10µM*	-5%	-4%	-17%	-1%
CC1=C(C#N)c2nc(N)c(C#N)c(C)c2/C1=C\c1ccc(C)cc1	u	18µM*	-19%	u	87%	30%
NS(=O)(=O)c1ccc(Nc2ccccc2)c([N+](=O)[O-])c1	-10%	u	-2%	2%	5%	0%
COc1cccc(C2C3=C(N=c4s/c(=C\c5ccc(OCC(=O)O)cc5)c(=O)n42)c2ccccc2CC3)c1 (stereo unspecified)	-13%	22µM*	3%	-14%	0%	-3%
CCOc1ccccc1NC(=O)c1cnc(N2CCOCC2)c2ccccc12	-13%	-6%	2%	0%	x	1%
CCCCCn1ccc(=N)cc1	3%	4%	7%	4%	13µM*	1%
Cc1c(C(=O)N(C)c2cccc(C(F)(F)F)c2)sc2nc3n(c(=O)c12)CCCCC3	-23%	u	-7%	u	x	7%
Cc1ccccc1NC(=O)c1sc2nc(-c3cc4ccccc4oc3=O)[nH]c(=O)c2c1C	-3%	1%	-5%	-8%	x	6%
Clc1ccccc1-c1cc(NCc2ccccc2)ncn1	x	x	x	x	5%	x
Cn1cc(/C=C2\SC(=O)NC2=S)c2ccccc21	u	2µM*	17%	u	-66%	12%
CO[C@@H]1COC(=O)[C@H]2CCCN2C(=O)C/C=C\[C@@H](C)[C@H](OC)COC(=O)[C@H]2CCCN2C(=O)C/C=C\[C@H]1C	-23%[11.6 µM]	u	-3%[11.2 µM]	0%[11.6 µM]	x	0%[11.2 µM]
CN(CCO)Cc1ncccc1O	x	x	x	x	12%[14.2 µM]	x
Cc1ccc(NC(=O)CCn2cnc3ccccc3c2=O)cc1Cl	0%	1%	3%	-11%	2%	0%
O=C(O)C(Cc1ccccc1)N1C(=O)/C(=C/c2cccc3ccccc23)SC1=S (stereo unspecified)	-16%	20µM*	11%	-6%	-13%	-4%
CC(=O)OC(C)(C)C1CC=C(C)CC1 (stereo unspecified)	x	x	0%[201 µM]	x	x	3%[201 µM]
NS(=O)(=O)c1ccc(N/N=C2/CCCc3ccccc32)c([N+](=O)[O-])c1	2%	7%	3%	-4%	5%	1%
COc1ccc(C2=CC3=CC(=O)C(C)(O)C(=O)C3=CO2)cc1 (stereo unspecified)	-11%	-15%	7%	6%	1%	-2%
Cc1cccc(N=Nc2c(N)n[nH]c2-c2ccc(Cl)cc2)c1	8.9µM*[quencher]	u	-4%	u	2%	-1%
C[C@@H]1C(=O)N(S(=O)(=O)c2ccc([N+](=O)[O-])cc2)[C@H]1c1ccccc1	x	x	3%	x	x	-3%
O=C(NNc1ccc(C(F)(F)F)cc1[N+](=O)[O-])c1ccc(NS(=O)(=O)c2ccc(F)cc2)cc1	11µM*[quencher]	14µM*	6%	u	2%	0%
CCC(=C(c1ccc(OC)cc1)c1ccc(OC)cc1)c1cn(CC(O)CN(CCO)CCO)c2ccccc12 (stereo unspecified)	13µM*[quencher]	u	0%	1%	0%	-1%
CC[C@@H](C(=O)[C@@H](C)[C@@H](O)[C@H](C)CCc1ccc(C)c(O)c1C(=O)O)C1O[C@](CC)(C2CC[C@](O)(CC)[C@H](C)O2)C[C@@H]1C (stereo partly specified)	x	x	9%	x	x	2%
CCn1c(/C=C2\C(=O)N(C(C)C)c3ccccc32)nc2ccccc2c1=O	-14%	u	3%	6%	0%	-3%
CC(C)CNC1=CC(=O)CC(c2ccco2)C1 (stereo unspecified)	-21%	28µM*	-6%	u	-3%	-16%
CC(C)(C)c1ccc(/C=N/Nc2cccc(C(=O)O)c2)cc1	-5%	u	-1%	9%	-7%	-2%
SMILES	Tau fluor cs	Tau ThT inhib	TRb SRC2 PPI	Tau fibril FP	GoLoco inh red	TexasRed fluor
NC(=O)[C@@H]1[C@@H]2C(=O)N(c3ccc(F)cc3)C(=O)[C@@H]2[C@H]2C=Cc3ccccc3N21	-25%	14µM*	3%	u	54%	4%
COc1cc(N=Nc2ccccc2C(=O)O)ccc1O	-12%	7.1µM*	6%	1%	35%	0%
CC(C)O.CC(C)O.CC(C)O.CC(C)O.[Ti]	x	x	-2%[201 µM]	x	x	-2%[201 µM]
NC(=O)COC(=O)c1cc([N+](=O)[O-])ccc1NCCO	-11%	-9%	7%	-5%	-6%	-5%
Cc1ccc(/C=c2\sc3nc(-c4ccco4)nn3c2=O)o1	-29%	18µM*	-3%	u	120%	-5%
CC1=CN2C(=N)/C(=C/c3ccco3)C(=O)N=C2S1	-8%	u	12%	6%	9%	0%
O=C1/C(=C\c2ccco2)SC(=S)N1c1ccccc1	u	25µM*	10%	u	70%	u
Cc1ccccc1N=Cc1cc2c(cc1[N+](=O)[O-])OCO2	-5%	-11%	3%	-2%	4%	1%
C=CCOC(=O)N[C@H](/C(C(=O)OC)=C(\C)NCc1ccccc1)c1cccc(F)c1	0%	2%	0%	-1%	0%	-2%
CCNC(=O)c1c(NC(=O)c2nc(S(=O)(=O)CC)ncc2Cl)sc2c1CCCC2	-27%	6.3µM*	-3%	-16%	x	u
COc1ccc(Cl)cc1NC(=O)c1c(NCc2ccc(C)o2)sc2c1CCC(C)C2 (stereo unspecified)	-9%	-2%	1%	3%	x	-1%
CC/C=C/C#N	x	x	-3%	x	-6%	-3%
